The list is not random: actives were taken first. Their share in the collection is about 1.4%.
LANA-H2A inh = blocks KSHV LANA binding to histone H2A/H2B | cell-free LANA-H2A/H2B peptide, fluorescence polarization | inhibition, % (concentration not given with the values) | 0.6% of 320,000 active | AID 2629; in the data active means inhibition mostly above about 10%, no sharp cut-off; inactive means mostly below about 6.7%
A3G deaminase = APOBEC3G (human) deaminase inhibition; recombinant A3G, ssDNA deamination FAM/TAMRA fluorescence; inhibition, % at 20 µM; 0.28% of 330,000 active;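 active means inhibition of at least 40% at 20 µM, with no more than 30% in the related APOBEC3A deaminase screen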;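 further: plate controls were DMSO wells with A3G for no effect and wells lacking A3G enzyme for full effect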
HDAC3 inh = human HDAC3 inhibition; inhibition, % at 8.3 µM; O15379; 0.15% of 320,000 active; AID 2718; recombinant HDAC3, fluorogenic peptide/trypsin coupled, fluorescence; in the data active means inhibition above about 26%, passing the limit was not always enough; inconclusive means no clear call, values can overlap the other calls
Target sequence (O15379 whole entry, looked up): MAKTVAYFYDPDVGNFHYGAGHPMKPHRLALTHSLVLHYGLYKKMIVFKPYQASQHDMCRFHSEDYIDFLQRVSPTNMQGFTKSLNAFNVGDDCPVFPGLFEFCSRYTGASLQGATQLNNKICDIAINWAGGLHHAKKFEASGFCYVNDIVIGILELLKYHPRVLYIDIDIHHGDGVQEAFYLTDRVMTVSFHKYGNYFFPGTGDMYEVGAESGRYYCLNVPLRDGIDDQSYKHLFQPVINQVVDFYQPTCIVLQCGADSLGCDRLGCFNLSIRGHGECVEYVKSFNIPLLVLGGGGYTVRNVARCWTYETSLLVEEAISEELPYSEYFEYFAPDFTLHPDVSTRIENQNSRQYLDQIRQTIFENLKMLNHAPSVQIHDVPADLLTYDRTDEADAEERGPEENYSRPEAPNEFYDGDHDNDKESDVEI
APOBEC3A inh = blocks human APOBEC3A ssDNA deamination; AID 493011; recombinant A3A, FAM/TAMRA ssDNA deamination fluorescence; 0.41% of 330,000 active; P31941; inhibition, % at 20 µM;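 active means at least 40% inhibition at 20 µM here, with at most 30% in a related deaminase screen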;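 further: plate controls were A3A with DMSO for no effect and wells lacking A3A enzyme for full effect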
A3A conf = APOBEC3A (human) deaminase inhibition, confirmed; shares compounds with APOBEC3A inh; inhibition, % at 20 µM; recombinant A3A, ssDNA deaminase UDG fluorescence assay; AID 493151; 63% of 1,400 active;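 active means inhibition reaching a set limit, 80% of the first screen's cutoff, at 20 µM in any replicate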;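 further: plate controls were DMSO wells with A3A for no effect and wells lacking A3A enzyme for full effect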
UDG A3A counter = counter-screen for APOBEC3A inhibitors: UDG | AID 504714 | shares compounds with APOBEC3A inh | UDG counterscreen, FAM/TAMRA uracil oligo fluorescence | 1,000 tested, under 10 active | inhibition, % at 20 µM; call rule not given here
Active calls of the source: *; i = inactive; ? = inconclusive; / = no result given.

SMILES	LANA-H2A inh	A3G deaminase	HDAC3 inh	APOBEC3A inh	A3A conf	UDG A3A counter
COc1ccc(/C=C(\NC(=O)c2ccccc2)C(=O)OC[C@@H]2CCC[N+]3(C)CCCCC23)cc1OC (stereo not given in full)	-5	11	6	67*	67*	4
COCCN(C(=O)COC(=O)CNC(=O)c1cccs1)c1c(N)n(Cc2ccccc2)c(=O)[nH]c1=O	6	9	5	53*	50*	-3
Cc1n[nH]c(=S)n(/N=C/c2cccc([N+](=O)[O-])c2)c1=O	3	-4	-15	1	/	/
COc1ccccc1NC(=O)COC(=O)c1cc([N+](=O)[O-])ccc1N1CCCC1	-8	-7	13	-3	/	/
CN(c1ccc(C(=O)Nc2cccnc2)cc1)S(=O)(=O)c1ccccc1	-1	2	1	52*	28	/
COc1ccc(CCCC(=O)NC2CCCCC2C)c(C)c1 (stereo not given)	2	29	3	71*	71*	3
CCN(CC)S(=O)(=O)c1ccc(N2CC(C(=O)NCCC3=CCCCC3)CC2=O)cc1 (stereo not given)	0	-8	4	-2	/	/
CCn1nc(NC(C)=O)c2cc3cccc(C)c3nc21	-1	14	-7	76*	65*	-4
CCN1CCN(S(=O)(=O)c2ccc(Cl)c(C(=O)Nc3ccccc3N3CCOCC3)c2)CC1	-2	4	3	53*	57*	-1
Cc1cc(Br)ccc1NC(=O)CN(C)C(=O)Cn1c(=O)cnc2ccccc21	-1	15	-2	66*	52*	-2
COc1ccc(CC(=O)N/N=C/c2ccc(-c3ccc(F)cc3)o2)cc1OC	3	6	11	3	/	/
O=C1CCc2cc(S(=O)(=O)Nc3ccccc3F)ccc2N1	i	6	-9	99*	0	/
C/C(CC(=O)Nc1ccc(Cl)c(Cl)c1)=N\NC(=O)C(=O)N1CCCCC1	-3	9	4	62*	16*	-1
COc1cccc(-c2nnn(CC(=O)N3CCC(C)CC3)n2)c1	-3	-8	-8	-3	/	/
COc1ccc(C(CC(=O)N2CCCC(C)C2)c2c(OC)cc(OC)c3c(-c4ccccc4)cc(=O)oc23)cc1 (stereo not given)	-1	18	?	69*	63*	-1
CCOCCCn1c(=S)[nH]c2cc(C(=O)N3CCN(C4CCCCC4)CC3)ccc2c1=O	-3	-3	4	-5	/	/
C/C(=N\NC(=O)CN1CCCCC1)c1ccccc1O	1	11	2	40*	20	/
COC(=O)[C@]1(C)N[C@H](CN(C)S(=O)(=O)c2ccc(F)cc2)[C@@H]2C(=O)N(C)C(=O)[C@@H]21	0	-4	-1	-3	/	/
O=c1oc(-c2ccc(O)c(O)c2)cc2cccc(O)c12	/	-5	/	1	/	/
CC(Nc1ccc(F)cc1)=[N+](C)CCNS(=O)(=O)c1ccc(Cl)cc1	-3	17	-3	55*	-8	/
O=C(COc1ccc2ccccc2c1)Nc1nccs1	-1	-9	13	-2	/	/
COC(=O)c1ccc(C)c(NC(=O)CCn2[nH]c(=O)ccc2=O)c1	/	2	/	0	/	/
COc1ccc(CCNC(=O)CCCCC(=O)NCCc2ccc(OC)cc2)cc1	-3	-1	-2	-7	/	/
CC[C@@]1(C(=O)OC)N[C@H](CN(C)S(=O)(=O)c2ccccc2)[C@@H]2C(=O)N(C)C(=O)[C@@H]21	/	-6	/	-2	/	/
CC(C)CN(C(=O)CCCc1nc2ccccc2c(=O)[nH]1)c1c(N)n(Cc2ccccc2)c(=O)[nH]c1=O	3	4	2	42*	2	/
SMILES	LANA-H2A inh	A3G deaminase	HDAC3 inh	APOBEC3A inh	A3A conf	UDG A3A counter
Cc1cccc(-c2nc3ccccc3c(=O)n2NC(=O)c2ccc([N+](=O)[O-])c(C)c2)c1	3	-12	-7	49*	-8	0
C[n+]1cc(-c2ccccc2)n2c1CCCCC2	1	9	6	53*	67*	-3
CC(=O)OCC[n+]1c(C)n(-c2ccccc2)c2ccc(Cl)cc21	0	11	-4	42*	84*	-3
O=C(Nc1ccc(F)cc1)C1CCN(S(=O)(=O)c2ccc3[nH]c(=O)oc3c2)CC1	-5	-8	3	-2	/	/
Cc1ccc(S(=O)(=O)N(CCC(=O)N2CCOCC2)c2ccccc2)cc1	/	9	/	62*	27	/
Cc1ccc(NC(=O)c2ccccc2OCC(=O)Nc2ccccc2F)cc1S(=O)(=O)N(C)C	0	-2	-7	-3	/	/
CN1CCC(N(C)S(=O)(=O)c2ccc(NC(=O)c3ccc(S(=O)(=O)N(C)C)cc3)cc2)CC1	-4	1	10	47*	39*	-3
COC(=O)c1ccc2c(c1)C(C)(C)C(/C=C/c1ccc(OC)c(OC)c1OC)=[N+]2C	-7	24	6	95*	83*	2
Cc1ccc(C(=O)N/C(=C/c2ccco2)C(=O)OCN2C(=O)c3ccccc3C2=O)cc1	10	-2	7	3	/	/
CN1CCC(N(C)S(=O)(=O)c2ccc(NC(=O)COc3ccc(Br)cc3Cl)cc2)CC1	0	-6	3	42*	48*	2
Cc1onc(-c2ccccc2)c1C(=O)NCC(=O)Nc1cc(Cl)ccc1Cl	-3	-5	1	-4	/	/
COC(=O)C1=C(C)N(Cc2ccccc2)C(=NCc2ccccc2)N[C@H]1c1ccccc1	1	4	0	32	/	/
Cc1nn(C)c(Oc2cccc(C(F)(F)F)c2)c1C=O	5	-4	-2	0	/	/
Cc1cc(N2CCCC2)ccc1NC(=O)CN1C(=O)NC2(CCCCC2)C1=O	-6	-6	4	24	/	/
Fc1ccccc1Sc1ccccc1CNC1=NCCN1	-1	-4	-2	63*	91*	-1
COc1ccccc1NS(=O)(=O)c1ccc(C)c(C(=O)NCc2cccnc2)c1	0	-3	-3	-1	/	/
CC(=O)Nc1ccc(NC(C)=O)s1	1	-5	7	-4	/	/
CCC(C)(C)NC(=O)C(Sc1ccccc1)c1ccccc1 (stereo not given)	-1	1	-4	6	/	/
CCN(CC)C(=O)CC(c1ccc(N(C)C)cc1)c1c(OC)cc(OC)c2c(-c3ccccc3)cc(=O)oc12 (stereo not given)	-4	-7	18	-3	/	/
CCOC(=O)[C@H]1[C@H]2COc3cc(OC)ccc3[C@@H]2N2C(=O)c3cc(F)ccc3NC(=O)[C@@]12C	2	-7	1	-4	/	/
C/C(N)=C(/C#N)C(=O)CSc1nc2ccccc2c(=O)n1Cc1ccc(F)cc1	0	15	?	47*	26	/
O=C(NC1CCCCCC1)c1ccc([N+](=O)[O-])s1	/	-11	/	-2	/	/
COc1ccc(S(=O)(=O)Nc2ccc3c(c2)C(=O)N([C@H](C)CO)C[C@H](C)[C@@H](CN(C)C(=O)Nc2c(C)noc2C)O3)cc1	2	-7	-2	-4	/	/
c1ccc(Sc2cccc3ccccc23)c(CNC2=NCCN2)c1	4	18	8	58*	75*	2
CC(NC(=O)c1cccc(S(=O)(=O)N(C)c2ccccc2)c1)c1cccnc1 (stereo not given)	-1	-4	11	-3	/	/
Cc1ccccc1-n1c(SCC(=O)c2c(N)n(C3CC3)c(=O)[nH]c2=O)nnc1N1CCOCC1	7	-9	7	13	/	/
O=C(Cn1c2[n+](c3ccc(C(F)(F)F)cc31)CCCCC2)c1cccc([N+](=O)[O-])c1	-1	-4	-8	-3	/	/
